# PAX8 reporter – inhibitors of PAX8-driven TPO luciferase reporter, primary screen, RMG-I cells, single concentration | inhibition, % at 12.6 µM | actives 1.2% (n = 360,000) | SteadyGlo, 24 h | AID 652154, 2013;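 active = mean replicate inhibition at least 60% with every replicate also reaching 60%; inconclusive = only one of the two criteria is met; inactive = mean below 60% and not all replicates reaching 60%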;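 note: luciferase light reporting Pax8 driven TPO promoter activity; plate controls were median of neutral control wells for no effect and mitoxantrone controls for full effect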
# TRPM1 prom inh – inhibitors of MITF-dependent TRPM1 promoter reporter, primary screen, cell-based, SK-MEL-5, single point, luciferase. SK-MEL-5 TRPM1 promoter luciferase, 24 h. inhibition, % at 12.5 µM. actives 0.83% (n = 330,000). AID 488899, 2010;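 active = mean inhibition across replicates of 60% or more, whatever share of single replicates reaches that level; inconclusive = some that reach 60%, reason not given; inactive = mean inhibition across replicates below 60%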
# aSyn UTR inh – MLPCN primary screen, SNCA 5' untranslated region | alpha-synuclein 5'UTR reporter, inhibitor activity | inhibition, % (tested at 7.5 µM) | actives 0.82% (n = 300,000); in the data active = inhibition above about 60%; inconclusive = no clear call, values can overlap the other calls;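 note: H4 neuroglioblastoma cells stably carrying SNCA 5'UTR luciferase fusion; 0% = DMSO wells and 100% = positive control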
# EBV LMP1 NFkB – EBV LMP1-driven NF-kappaB luciferase reporter inhibitors, primary screen, cell-based, luminescence, single point | actives 0.69% (n = 350,000) | LMP1-induced NF-kappaB luciferase reporter cells | inhibition, % at 12.5 µM; in the data active = inhibition above about 41%; inconclusive = no clear call, values can overlap the other calls;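 note: 0% = neutral control wells and 100% = reference inhibitor control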
# Shn3 3UTR inh – reduction of Shn3 3'UTR firefly luciferase signal, primary screen, Schnurri-3 inhibitor project, cell-based, Clone20 osteoblasts, set 2. inhibition, % at 12.5 µM. AID 588674, 2011. Clone20 osteoblast Shn3 3'UTR firefly luciferase, 24 h. actives 0.52% (n = 360,000);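 active = mean inhibition of at least 75% with every replicate also reaching 75%; inconclusive = mean inhibition at least 75% but some replicate below; inactive = mean inhibition below 75%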;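 note: 0% = median of neutral control wells and 100% = pilot-screen positive control compound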
# The depositor's hits bear a star; ? = inconclusive; nt = no result given; ! = not active in a repeat. A selection: hits, their analogues and other compounds. The true share with any hit is near 2.1%.
SMILES,PAX8 reporter,TRPM1 prom inh,aSyn UTR inh,EBV LMP1 NFkB,Shn3 3UTR inh
O=C(NC1CCCCC1)c1n[nH]c2c1CCCCC2,55,nt,nt,54*,48
O=C(OCCN1C(=O)c2cccc3c(N4CCOCC4)ccc(c23)C1=O)c1ccc(Cl)cc1,61*,9,53,16,0
Cc1cc(NC(=O)c2ccc3c(c2)OCCO3)no1,nt,15,62*,60*,15
CCN1CCN(CCCNC(=O)c2ccc(/C=C3/Oc4ccccc4N(Cc4cccc(C)c4)C3=O)cc2)CC1,nt,76*,101*,-1,3
CC(C)CC(=O)NC(=S)NNC(=O)c1ccc([N+](=O)[O-])cc1,1,5,1,5,3
Cc1noc(/C=C/c2ccccn2)c1[N+](=O)[O-],37,54,-211,23,-54
O=C(CSCc1ccc([N+](=O)[O-])cc1)NN=C1CCCCCC1,nt,6,6,1,7
Cc1ccccc1Oc1cc(-n2ncc(Cl)c(Cl)c2=O)ncn1,-20,94*,nt,93*,96*
Cc1ccc2ccc(C(Nc3ccccc3)c3ccc(C(C)C)cc3)c(O)c2n1 (configuration not stated),18,nt,nt,nt,nt
O=C(O)C(O)c1ccccc1 (configuration not stated),-12,-6,1,83*!,6
COC(=O)CCCC[C@@H]1SC[C@@H](NC(=O)OC)[C@@H]1NC(=O)OC,10,4,13,53*,15
CCOC(=O)c1[nH]c2c(c1C)C(=O)CC(c1ccco1)C2 (configuration not stated),83*,21,73*,2,11
Cc1nnc(N/N=C/c2cccc(C(F)(F)F)c2)n1N,108*,12,-14,14,-24
NC(=O)c1cc([N+](=O)[O-])ccc1NCc1ccc(F)cc1,-39,nt,nt,17,9
COc1ccccc1NC(=S)N(Cc1ccco1)Cc1cc2cccc(C)c2[nH]c1=O,10,-2,-15,2,30
C#CCN(C[C@@H]1[C@@H](OC(=O)NCc2ccccc2F)[C@@H](OC(=O)NCc2ccccc2F)Cn2c(=O)ccc(=O)n21)S(=O)(=O)c1ccc(C)cc1,105*,nt,nt,61*,96*
C/C=C/c1ccc2c(c1)O[C@H](CN(C)S(=O)(=O)c1ccccc1OC)[C@H](C)CN([C@H](C)CO)S2(=O)=O,14,nt,nt,nt,nt
CCN(CC)CCNC(=O)c1c(C)n(-c2ccccc2)c2cc(Br)c(OC)cc12,31,74*,-32,-39,4
COc1cc(/C=C2\CC/C(=C\c3cc(OC)c(OC)c(OC)c3)C2=O)cc(OC)c1OC,5,21,-55,4,24
Cn1nccc1C(=O)N/N=C/c1c(O)ccc2ccccc12,51,72*,92*,76*,94*
CC(C)CN(C(=O)CCNC(=O)c1ccc(Cl)cc1)c1c(N)n(CC(C)C)c(=O)[nH]c1=O,-12,-6,nt,2,-1
CCN1CCN(c2c(Cl)cccc2NC(=O)c2ccc([N+](=O)[O-])o2)CC1,7,102*,79*,-14,13
CCCCn1nnc(NC(=O)CCC)n1,nt,12,5,4,-13
C=CCSc1nnc(NC(=O)C2CC(=O)N(c3ccc4c(c3)OCCO4)C2)s1 (configuration not stated),81*,nt,nt,2,-5
Cc1ccc(CN2C3=NCCCN3c3ccccc32)cc1,nt,-6,nt,3,41
SMILES,PAX8 reporter,TRPM1 prom inh,aSyn UTR inh,EBV LMP1 NFkB,Shn3 3UTR inh
CCN(C(=O)c1ccc(C(C)(C)C)cc1)c1nnc(Cn2nnc3ccccc32)s1,nt,39,-23,2,93*
O=C(Nc1ccc(F)cc1)N1CCCCN2[C@@H](CO)[C@H](c3ccc(C4=CCCCC4)cc3)[C@@H]2C1,54,nt,nt,nt,nt
COc1ccc(CN(C)C[C@@H]2Oc3ccc(NC(=O)Nc4ccc(C(F)(F)F)cc4)cc3CC(=O)N([C@@H](C)CO)C[C@@H]2C)cc1,-3,nt,nt,nt,nt
COc1ccc2c3c([nH]c2c1)[C@H](CO)N(C(=O)Nc1ccc(F)cc1)CC31CCN(S(C)(=O)=O)CC1,24,nt,nt,nt,nt
COc1cc([C@@H]2c3cc4c(cc3[C@H](O)[C@H]3COC(=O)[C@H]23)OCO4)cc(OC)c1OC,95*,61*,95*,-4,10
N#Cc1ccc(C(=O)Nc2ccn(-c3ccccc3)n2)cc1,-13,-12,-19,10,9
CC[C@]12c3[nH]c4cc(CCC(=O)N(C)C)ccc4c3CCN1C(=O)[C@@H](CC(=O)NC/C=C(\C)CCC=C(C)C)C[C@@H]2C(=O)N1CCN(C(=O)c2ccco2)CC1,nt,51,nt,15,87*
C[C@@H]1CN([C@H](C)CO)C(=O)c2cc(NS(=O)(=O)c3ccc(F)cc3)ccc2O[C@@H](C)CCCCO[C@H]1CN(C)Cc1ccc(Cl)c(Cl)c1,69*,nt,nt,nt,nt
C[C@@H]1CN([C@@H](C)CO)C(=O)Cc2cc(NC(=O)Nc3ccc(C(F)(F)F)cc3)ccc2O[C@H]1CN(C)C(=O)NC1CCCCC1,80*,nt,nt,nt,nt
CC(C)CCCCCCCCCCCCC(=O)NCC(=O)NC1C(O)C(O)C(Nc2ncnc3nc[nH]c23)OC1C(O)CO (configuration not stated),nt,76*,nt,88*,97*
O=C1CSCN1c1ccc(Cl)c(Cl)c1,-3,-15,26,-23,4
C=CCOc1c(Cl)cc(CNc2ccc(C)c(Cl)c2)cc1OC,nt,nt,85*,nt,nt
CCn1c(/C=C/c2ccccc2C)nc2ccccc2c1=O,-46,-25,-42,-15,-11
C[C@H](CO)N1C[C@H](C)[C@@H](CN(C)Cc2ccncc2)Oc2ccc(NC(=O)Nc3cccc4ccccc34)cc2CC1=O,67*,nt,nt,nt,nt
C=CCn1c(SCC(=O)NCc2ccco2)nc2sc3c(c2c1=O)CCC3,-17,1,-11,7,-10
O=C(Cc1ccccc1[N+](=O)[O-])NC1CC1,0,4,-19,-7,5
N#C/C(=C\C=C\c1ccccc1[N+](=O)[O-])C(=O)NCc1ccccc1,65*,69*,-291,-82,-18
Cc1c(Cl)cccc1NC(=S)N=Nc1c(O)n(CN2CCOCC2)c2ccccc12,nt,24,64*,29,42
O=[N+]([O-])c1ccc(S(=O)(=O)NCCCc2ccccc2)cc1,10,nt,3,nt,nt
Oc1ccc2ccccc2c1N=Nc1ccccc1F,18,16,-13,-16,-25
COc1cccc2sc(N(CCN(C)C)C(=O)/C=C/c3cccs3)nc12,0,47,-11,1,-2
O=C(CNC(=O)c1cccc(F)c1)N/N=C/c1cc(Br)ccc1OC(=O)/C=C/c1ccco1,9,67*,58,13,87*
COc1ccc(NC(=O)C2Cc3c(-c4cccc(C(C)=O)c4)ccnc3O2)cc1OC (configuration not stated),13,nt,nt,nt,91*
O=C(CCC(=O)OCC(=O)c1ccc(C(F)(F)F)cc1)OCC(=O)c1ccc(C(F)(F)F)cc1,-8,nt,-18,nt,-4
Cc1ccc(C(CNS(=O)(=O)c2ccc(Br)cc2)N2CCN(C)CC2)cc1 (configuration not stated),-9,80*,-9,-4,5
Clc1ccccc1CSc1nnc([C@@H]2CCCN2)o1,4,5,-11,-3,19
O=S(=O)(Nc1nc2ccccc2nc1N1CCc2ccccc2C1)c1ccc(Cl)cc1,-3,-7,86*,-3,-35
CCCCOc1ccc(C2CC(=O)N(C)C2=O)cc1 (configuration not stated),nt,-17,-28,4,-19
